Compound activity from PubChem BioAssay.
In the library only some 0.63% were active in any assay of this set; here they are far more common.
Pin1 inh: blocks the human prolyl isomerase Pin1 | Pin1 FP peptide displacement, HiFluor488, 10 min | Q13526 | AID 504891 | Potency, µM (titrated, usually from 115 µM), actives largely listed as inhibitors | hit rate 0.009% among 390,000; active means well fitted inhibition curve with a large enough effect in the polarisation, with a control signal flat, not every such curve was filed as active; inconclusive means small, poorly fitted or top-dose-only effect, or effect the other way, or a change in a side signal; inactive means no such curve, though single readings can be large or run the other way; the % refers to the polarisation
Target sequence (Q13526 whole entry, looked up): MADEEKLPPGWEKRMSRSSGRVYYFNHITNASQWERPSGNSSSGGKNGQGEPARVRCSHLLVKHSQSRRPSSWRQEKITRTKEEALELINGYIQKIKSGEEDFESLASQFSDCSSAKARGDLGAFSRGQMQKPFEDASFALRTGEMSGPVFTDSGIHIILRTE
TCR activator: T cell receptor activation. primary human leukocytes, anti-CD3, IL-2 HTRF, 48 h. Potency, µM (titrated, usually from 9.22 µM), actives largely listed as activators. 330,000 tested, under 10 active; active means well fitted activation curve with a large enough effect; inconclusive means small, poorly fitted or top-dose-only effect, or another doubt; inactive means no such curve, though single readings can be large or run the other way
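1) Mix primary human leukocytes, a-CD3 beads and compound. 2) Incubate 48 hr. 3) Add HTRF IL-2 reagents (a-IL-2-K, a-IL-2-d2).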
gsp ag: gsp mutant agonism | gsp mutant cells, cAMP HTRF, 30 min | hit rate 0.13% among 340,000 | AID 624287 | Potency, µM (highest dose often 76.9 µM), usual class: activators; active means well fitted activation curve with a large enough effect; inconclusive means small, poorly fitted or top-dose-only effect, or another doubt; inactive means no such curve, though single readings can be large or run the other way; cell line not stated here;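 further: phosphodiesterase inhibitor Ro 20-1724 added with compounds to block cAMP breakdown; nearly all actives have a fitted effect of over 60% in size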
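Cells in DMEM/10% FBS with G418 were pretreated with compounds in DMSO plus […] (300 uM stock) for 30 min at 37C. cAMP was measured by HTRF (cAMP-d2 plus anti-cAMP antibody-K) after 30 min at room temperature.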
TSHR antagonist: human thyrotropin receptor antagonism; TSHR-expressing cells, TSH-stimulated cAMP HTRF, 2 h; hits give low values; activity change, negative = inhibition, % at 11.5 µM; hit rate 0.2% among 330,000;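 active means activity change below a set negative limit, meaning inhibition stronger than a set level, cut at about -70% in these data; inconclusive means activity change between two set negative limits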
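TSHR-expressing cells were treated with compounds, then stimulated with TSH at EC80 (4nM final) for 2 hours at 37 deg C. Cellular cAMP was measured by HTRF competition between lysate cAMP and cAMP-d2 for a cryptate-labelled anti-cAMP antibody.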
gsp antag: antagonizes gsp, the McCune-Albright syndrome mutation. gsp-mutant cells, cAMP HTRF, 30 min. Potency, µM (highest dose often 76.9 µM), usual class: inhibitors. hit rate 0.4% among 340,000. AID 624288; calls by dose curve; cell line not stated here;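 further: intracellular cAMP measured with PDE inhibitor Ro 20-1724 present during compound exposure; nearly all actives have a fitted effect of over 65% in size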
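Cells in G418 medium, seeded 16-24 h, 37C; buffer exchange to DPBS + 1 mM CaCl2, 0.5 mM MgCl2, 0.05% BSA; cpds in DMSO + […] (300 uM stock), 30 min 37C; HTRF cAMP detection.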
Each line names hits and unclear results; the compound was inactive in the other large screens.

O=S(=O)(Nc1cc(Sc2ncn[nH]2)c(O)c2ccccc12)c1ccccc1	Pin1 inh 44.7µM, gsp antag inconclusive
CC1(c2ccccc2)CC(C)(C)N(C(N)=O)c2ccccc21 (centres undefined)	none (no result: TCR activator)
COCCNCCCOc1ccc(C)cc1Br	gsp antag 35.5µM
COc1cc(/C=C2\SC(=Nc3ccccc3)N(CCc3c[nH]c4ccccc34)C2=O)ccc1OC(C)C(=O)O (centres undefined)	gsp antag 35µM (no result: Pin1 inh)
O=C(Nc1nccs1)c1ccc2c(c1)C(=O)N(Cc1cccnc1)C2=O	gsp ag inconclusive
COc1ccc(NC(=O)CSc2nnc(Cc3cccs3)n2-c2ccc(C)cc2)cc1	gsp antag 31.6µM
CCOC(=O)N1CCN(CC(=O)c2ccc(O)cc2O)CC1	gsp antag 11.2µM
Cc1ccc(C(C)C)c(OCC(=O)NCC(c2cccs2)N2CCOCC2)c1 (centres undefined)	gsp antag 35µM
COc1ccccc1CCNC(=O)COc1cccc2c1OC(C)(C)C2	none
Cc1cc(Br)ccc1NC(=O)CN(C)C(=O)C1CCN(c2ncnc3sc(C)c(C)c23)CC1	gsp antag 31.6µM (no result: TSHR antagonist)
CCN1CCN(C2=C(NS(=O)(=O)c3ccc(NC(C)=O)cc3)C(=O)c3ccccc3C2=O)CC1	gsp ag inconclusive
Cc1ccc(NC(=O)COc2ccccc2C(N)=O)cc1S(=O)(=O)N1CCCCCC1	gsp ag inconclusive, TSHR antagonist inconclusive, gsp antag 35µM
CS(=O)(=O)N(Cc1ccccc1)c1ccc(C(=O)NCc2ccccc2)cc1	none
Cc1onc(-c2ccccc2Cl)c1C(=O)N[C@@H]1C(=O)N2[C@@H]1SC(C)(C)[C@@H]2C(=O)O	none (no result: gsp ag)
CS(=O)(=O)c1ccc(C(=O)OCC(=O)NC23CC4CC(CC(C4)C2)C3)cc1[N+](=O)[O-]	TSHR antagonist -76
COc1ccc2c(c1)[nH]c1c(N3CCN(Cc4ccc5c(c4)OCO5)CC3)ncnc12	gsp antag 40µM
O=C(NCCc1ccccc1)c1nc2c(nnn2Cc2ccccc2Cl)c(=O)[nH]1	gsp antag 40µM
Cc1ccc(OCc2nnc(SCC(=O)O)n2-c2ccccc2)cc1	none (no result: TSHR antagonist)
COc1cccc(CC(=O)Nc2sc3c(c2C(N)=O)CCCC3)c1	gsp ag 35µM
COc1ccc2c(C)cc(SCC(=O)NC3CCCC3)nc2c1	gsp ag 11µM (no result: TCR activator)
N#C/C(=C(/O)C(Cl)(Cl)Cl)c1nc2ccccc2[nH]1	gsp antag 28µM
O=C1CCCN1c1cc(Cl)ccc1Cl	none
CN(C)CCNc1ccc(CO)c2sc3ccc(O)cc3c(=O)c12	none (no result: TSHR antagonist)
Cc1cc(N/N=C/c2ccc([N+](=O)[O-])o2)nc2ccccc12	Pin1 inh inconclusive (no result: gsp antag)
COC(=O)c1ccccc1NC(=O)CSc1nnc(-c2ccoc2C)n1C	none
COc1cccc(-c2nc(CS(=O)(=O)CC(=O)N3CCN(c4ccccn4)CC3)c(C)o2)c1	none
COc1cccc(CNC(=O)c2ccc(NC(=O)N3CCCCc4ccccc43)cc2)c1OC	none (no result: TCR activator, gsp ag, TSHR antagonist, gsp antag)
Cc1sc2ncnc(N3CCC(C(=O)NNC(=O)COc4ccc(Br)cc4)CC3)c2c1C	gsp antag 31.6µM
O=[N+]([O-])c1ccc(S(=O)(=O)Nc2ccc(-c3ccc(N4CCCC4)nn3)cc2)cc1	gsp antag 20µM
COc1ccc(/C=C/C(=O)Nc2ccc3nc4c(c(Nc5ccc(OC)c(OC)c5)c3c2)CCCC4)cc1	none (no result: TCR activator, gsp ag, TSHR antagonist, gsp antag)
O=C(CSc1nnc(-c2ccncc2)n1Cc1ccco1)Nc1nc(-c2ccccc2)cs1	gsp antag 35.5µM
Brc1nnc2n1-c1ccccc1Sc1ccccc1-2	TSHR antagonist inconclusive, gsp antag inconclusive
N#Cc1ccc(-c2nc3ccc(Br)cn3c2Cc2ccccc2)cc1	gsp ag 32µM (no result: Pin1 inh, TCR activator, TSHR antagonist, gsp antag)
CSc1nc2ccccc2n1Cc1c(Cl)cccc1Cl	Pin1 inh inconclusive, gsp antag 40µM
COc1ccc(-c2nn(C)c3sc(C(=O)NCc4ccco4)cc23)cc1OC	gsp ag 12.6µM
COc1ccc(NC(=S)N(C(C)C)C2CCN(C(C)C)CC2)cc1Cl	TSHR antagonist -81 (no result: Pin1 inh, TCR activator, gsp ag, gsp antag)
COc1ccc(NC(=O)COc2ccccc2C(N)=O)cc1S(=O)(=O)N1CCCCC1	none (no result: Pin1 inh, TCR activator, TSHR antagonist, gsp antag)
COc1ccc2[nH]cc(C(=O)CN3CCN(C4CCCCC4)CC3)c2c1	none
